# Measured values from PubChem BioAssay (NCI).
# Compounds without any hit were thinned out: in the full panel of roughly 83,000, 20% have a hit.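 Testing used 96-well plates and a 48-hour single-concentration exposure. Example: -40 means 40% of the starting cells died.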 Calls of active or inactive are those of the source. How the source made its calls: active means growth percent below 10; inactive means the rest.
# Tested on: HCT-15 colon
# Experiment: NCI-60 one-dose screen, 48 h (100 = growth as untreated, 0 = no growth, -100 = all killed)
# Details: 10 µM unless noted
row,Compound,growth
1,COCCC[C@H]1O[C@@](O)([C@H](C)[C@@H]2CC(OC)C(O)/C=C(C)/C=C(C)/C=C(\C)C(OC3O[C@@H](C)[C@H](O)C(O)[C@@H]3O)C(C)/C=C(C)/C=C(OC)/C=C(\C)C(=O)O2)C(OC)C(O)[C@]1(C)O[C@H]1C[C@@H](O)[C@H](O[C@H]2C[C@](C)(O)[C@H](O)C(C)O2)C(C)O1 (some centres not stated),57.5% (inactive)
2,COc1ccc(N2C(=O)c3cc(OC)c(OC)cc3NC2SCc2ccccc2)cc1 (configuration not stated),96.1% (inactive)
3,Cc1cc2nc(C(Cl)Cl)nc(-c3ccco3)n2n1,72% (inactive)
4,COc1ccc(S(=O)(=O)NCCCNc2nccc(-n3cnc4ccccc43)n2)cc1,92.3% (inactive)
5,O=C(NCCCNc1cc(-c2cn(-c3ccccc3)nc2-c2cccc(O)c2)ccn1)Nc1cc(C(F)(F)F)cc(C(F)(F)F)c1,33.4% (inactive)
6,Cc1ccc(NC(=O)c2ccc(CN3CCN(C)CC3)c(I)c2)cc1Oc1ccc(-c2[nH]nc3ncnc(N)c23)cc1,-54.1% (active)
7,Cc1ccc(-n2cc(/C=C/C(=O)c3ccc(S(C)(=O)=O)cc3)c(-c3ccc(S(C)(=O)=O)cc3)n2)cc1,37.6% (inactive)
8,COc1cc(/C=C/C(=O)c2ccc(NC(=O)CSc3nnc(-c4ccc5nc(-c6ccccc6)[nH]c5c4)o3)cc2)cc(OC)c1OC,87.6% (inactive)
9,O=c1oc2ccc(-c3ccc(F)cc3F)cc2c(=O)n1-c1cccc(C(F)(F)F)c1,9.93% (active)
10,C#CCOc1ccccc1C(Nc1ccccc1)c1nnnn1C1CCCCC1 (configuration not stated),95.5% (inactive)
11,NCCN1CCN(c2nc(-c3ccccc3)nc3nc(-c4ccccc4)oc23)CC1,-66.8% (active)
12,CN1C(=O)N(C)C2Nn3c(s/c(=C\c4ccccn4)c3=O)=NC21 (configuration not stated),99.9% (inactive)
13,CNC(=O)c1cc(N2CCc3cc(NC(=O)Nc4ccc(Cl)c(Cl)c4)ccc32)ccn1,63% (inactive)
14,NS(=O)(=O)c1ccc(-n2cc(CC=O)nn2)cc1,99.8% (inactive)
15,COc1ccc(N)cc1C(=O)Nc1cccc(-c2cc(=O)c3c(OC)c(OC)c(OC)cc3o2)c1,44.7% (inactive)
16,O=C(CSc1nnc(-c2ccc(Cl)cc2)n1-c1ccccc1)Nc1ccc(F)cc1,94.6% (inactive)
17,O=C(c1cccc(F)c1)n1ccc2cc(NC(=S)Nc3cccnc3)ccc21,89.6% (inactive)
18,O=C(O)c1ccc(-n2cc(CNc3ccc(Cl)cc3)c(-c3ccc(F)cc3)n2)cc1,79.6% (inactive)
19,CCC(CC)N1C(=O)/C(=c2\sc3n(c2=O)C2C(NN=3)N(CC)C(=O)N2CC)c2ccccc21 (configuration not stated),10.4% (inactive)

# Tested on: HT29 colon
# Experiment: as above
# Details: 10 µM unless noted
row,Compound,growth
1,COc1ccc(-c2nn(-c3ccccc3)cc2/C=C/C(=O)c2ccc(NC(=O)CCCCCCC(=O)NO)cc2)cc1,94.4% (inactive)
2,O=C(NCCCNc1cc(-c2cn(-c3ccccc3)nc2-c2cccc(O)c2)ccn1)Nc1cccc(C(F)(F)F)c1,9.99% (active)
3,Cc1[nH]nc2ccc(-c3nc4cnc(N5CCN(C)CC5)cn4c3Nc3ccc(F)cc3Br)cc12,4.1% (active)
4,O=C(/C=C/c1cccc(O)c1)c1ccc(O)cc1,80.7% (inactive)
5,C#Cc1ccc(NC(=O)c2ccc(/C=C/C(=O)c3nccn3C)cc2)c(F)c1,15.8% (inactive)
6,O=C(Nc1ccc(F)cc1)c1cc(-c2ccc(F)cc2F)ccc1O,101% (inactive)
7,Oc1ccc(CSc2nnc(-c3ccc(Oc4ccccc4)cc3)o2)c2cccnc12,94.4% (inactive)
8,Cc1ccc(NC(=O)c2ccc(CN3CCN(C)CC3)c(C(F)(F)F)c2)cc1Oc1ccc(-c2[nH]nc3ncnc(N)c23)cc1,-8.89% (active)
9,N#Cc1c(NC(=O)c2ccccc2C(F)(F)F)sc2c1CCC(=O)C2,8.88% (active)
10,CCN(CC)c1ccc2cc(C(=O)NCCOCCOCCOCCn3cc(CCC(=O)Nc4ccc(C(=O)c5ccc(NC(=O)OC(C)(C)C)cc5)cc4)nn3)c(=O)oc2c1,77.9% (inactive)
11,CS(=O)(=O)c1ccc(-c2nn(-c3ccccc3)cc2/C=N/NC(=O)c2ccncc2)cc1,101% (inactive)
12,Cc1ccc(S(=O)(=O)N/N=C/c2cn(-c3ccc(F)cc3)nc2-c2ccc(S(C)(=O)=O)cc2)cc1,105% (inactive)
13,CS(=O)(=O)c1ccc(-c2nn(-c3ccccc3)cc2/C=C/C(=O)c2ccc(Br)cc2)cc1,97.8% (inactive)
14,O=C(NCCCNc1cc(-c2cn(-c3ccccc3)nc2-c2cccc(O)c2)ccn1)Nc1ccc(F)cc1,3.6% (active)
15,CN1C(=O)N(C)C2C1NN=c1s/c(=C\c3ccccn3)c(=O)n12 (configuration not stated),102% (inactive)
16,Fc1ccc(-c2cc3nc(C(Cl)Cl)nc(-c4cccs4)n3n2)cc1,4.52% (active)
17,COc1ccc([C@H]2c3[nH]c4ccccc4c3C[C@@H]3C(=O)N(C4CCN(Cc5ccccc5)CC4)CC(=O)N23)c(OC)c1,43.1% (inactive)
18,Cn1ccnc1C(=O)/C=C/c1ccc(C(=O)Nc2ccc(NC(=O)CCNC(=O)c3csc(Br)n3)cc2)cc1,13.2% (inactive)
19,Cc1nn(-c2ccccc2)cc1/C=N/Nc1nc(Nc2ccccc2)nc(Nc2ccc(S(N)(=O)=O)cc2)n1,5.91% (active)

row,Compound,growth
1,COCCC[C@H]1O[C@@](O)([C@H](C)[C@@H]2CC(OC)C(O)/C=C(C)/C=C(C)/C=C(\C)C(OC3O[C@@H](C)[C@H](O)C(O)[C@@H]3O)C(C)/C=C(C)/C=C(OC)/C=C(\C)C(=O)O2)C(OC)C(O)[C@]1(C)O[C@H]1C[C@@H](O)[C@H](O[C@H]2C[C@](C)(O)[C@H](O)C(C)O2)C(C)O1 (some centres not stated),67% (inactive)
2,COc1ccc(N2C(=O)c3cc(OC)c(OC)cc3NC2SCc2ccccc2)cc1 (configuration not stated),116% (inactive)
3,Cc1cc2nc(C(Cl)Cl)nc(-c3ccco3)n2n1,37.2% (inactive)
4,COc1ccc(S(=O)(=O)NCCCNc2nccc(-n3cnc4ccccc43)n2)cc1,99.7% (inactive)
5,O=C(NCCCNc1cc(-c2cn(-c3ccccc3)nc2-c2cccc(O)c2)ccn1)Nc1cc(C(F)(F)F)cc(C(F)(F)F)c1,31.7% (inactive)
6,Cc1ccc(NC(=O)c2ccc(CN3CCN(C)CC3)c(I)c2)cc1Oc1ccc(-c2[nH]nc3ncnc(N)c23)cc1,-71.1% (active)
7,Cc1ccc(-n2cc(/C=C/C(=O)c3ccc(S(C)(=O)=O)cc3)c(-c3ccc(S(C)(=O)=O)cc3)n2)cc1,70.5% (inactive)
8,COc1cc(/C=C/C(=O)c2ccc(NC(=O)CSc3nnc(-c4ccc5nc(-c6ccccc6)[nH]c5c4)o3)cc2)cc(OC)c1OC,104% (inactive)
9,O=c1oc2ccc(-c3ccc(F)cc3F)cc2c(=O)n1-c1cccc(C(F)(F)F)c1,91.3% (inactive)
10,C#CCOc1ccccc1C(Nc1ccccc1)c1nnnn1C1CCCCC1 (configuration not stated),105% (inactive)
11,NCCN1CCN(c2nc(-c3ccccc3)nc3nc(-c4ccccc4)oc23)CC1,-52.8% (active)
12,CN1C(=O)N(C)C2Nn3c(s/c(=C\c4ccccn4)c3=O)=NC21 (configuration not stated),110% (inactive)
13,CNC(=O)c1cc(N2CCc3cc(NC(=O)Nc4ccc(Cl)c(Cl)c4)ccc32)ccn1,82.1% (inactive)
14,NS(=O)(=O)c1ccc(-n2cc(CC=O)nn2)cc1,101% (inactive)
15,COc1ccc(N)cc1C(=O)Nc1cccc(-c2cc(=O)c3c(OC)c(OC)c(OC)cc3o2)c1,56.5% (inactive)
16,O=C(CSc1nnc(-c2ccc(Cl)cc2)n1-c1ccccc1)Nc1ccc(F)cc1,87% (inactive)
17,O=C(c1cccc(F)c1)n1ccc2cc(NC(=S)Nc3cccnc3)ccc21,103% (inactive)
18,O=C(O)c1ccc(-n2cc(CNc3ccc(Cl)cc3)c(-c3ccc(F)cc3)n2)cc1,112% (inactive)
19,CCC(CC)N1C(=O)/C(=c2\sc3n(c2=O)C2C(NN=3)N(CC)C(=O)N2CC)c2ccccc21 (configuration not stated),5.44% (active)
